# Experimental data taken from the supplement of paper PMC7335073.
# In all, about 4,100 sequences were measured (“relative CpG methylation activity (normalised to average over all NNNCGNNN flanks)”: median about 0.94, highest 2% from about 1.9 on). The full list was thinned out, with the highest values kept by preference.
# Target: DNMT3B catalytic domain (mouse) (UniProt O88509)
# Test: relative CpG methylation activity (normalised to average over all NNNCGNNN flanks) (relative (1 = mean)); higher = more methylation of the central CpG
# Conditions: system: in vitro, murine catalytic domain; CpG state: hemimethylated substrate pool; residues: 558-859
# Procedure: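 Deep enzymology: a pool of dsDNA substrates with a central CpG flanked by 10 random nucleotides on each side was methylated by the murine DNMT3A or DNMT3B catalytic domain (0.8 mM SAM, 37 °C, 60 min). Methylation was then read out by hairpin ligation, bisulfite conversion and NGS. Values are the average methylation of each NNNCGNNN context (±3 flanks; the outer flanks are random and averaged over), normalised to the overall mean, so 1 = average activity.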
# DNMT3B catalytic domain (mouse), sequence (O88509 558-859): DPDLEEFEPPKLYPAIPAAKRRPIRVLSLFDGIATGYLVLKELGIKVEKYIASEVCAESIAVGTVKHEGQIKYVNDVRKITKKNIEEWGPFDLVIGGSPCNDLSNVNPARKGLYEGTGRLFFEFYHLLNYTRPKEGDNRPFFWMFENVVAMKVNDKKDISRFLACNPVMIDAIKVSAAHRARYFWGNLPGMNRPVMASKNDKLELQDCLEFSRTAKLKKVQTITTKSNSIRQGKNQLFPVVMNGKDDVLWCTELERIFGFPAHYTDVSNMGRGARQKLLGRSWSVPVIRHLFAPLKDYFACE
row,Sequence,relative CpG methylation activity
1,TCACGAGG,1.7
2,CTGCGGCC,1.22
3,ATACGTCC,1.54
4,CCACGGCG,1.86
5,AAACGCGG,1.24
6,CTGCGTCA,0.944
7,GTACGATA,1.73
8,ATACGGGG,1.61
9,CTTCGAGG,1.65
10,CAGCGCTG,0.635
11,TATCGGCC,2.01
12,TGACGGAT,0.829
13,CTCCGGTT,1.72
14,TTACGAAT,1.76
15,TGACGGCG,1.63
16,TTACGTCC,1.93
17,CCTCGGAC,1.14
18,TTCCGAGG,1.42
19,TTACGAAA,1.78
20,ATACGGAC,1.59
21,GTACGGTG,1.48
22,GCTCGCCC,0.844
23,TCCCGCCG,0.883
24,GAACGCGG,0.853

row,Sequence,relative CpG methylation activity
1,TCCCGGGG,1.21
2,CGGCGAAG,0.694
3,GTACGATT,1.75
4,ACACGCTG,1.11
5,ATACGCCC,1.69
6,GTACGGGC,1.63
7,TTCCGATG,1.47
8,TTCCGAGA,1.6
9,ATACGAGC,1.87
10,TTTCGGGT,2.02
11,TTACGGCC,1.97
12,CTTCGAAA,1.57
13,TTCCGGGC,1.7
14,CCTCGATT,1.35
15,CTACGCTC,1.91
16,TGGCGTGT,0.0208
17,ACTCGGCT,1.95
18,CATCGCGG,0.514
19,AAGCGTTC,0.586
20,CCACGATC,1.74
21,TTTCGGCG,1.79
22,ATACGGTG,1.75
23,TTACGAGC,2.09
24,ACACGGCG,1.6

row,Sequence,relative CpG methylation activity
1,ATACGGCA,2.11
2,GCACGCTA,0.861
3,CACCGGCC,1.34
4,TTACGCCG,1.59
5,AGGCGTGC,0.175
6,TTACGGTC,2.02
7,GACCGTTT,0.177
8,GGCCGGGT,0.602
9,AGGCGTCT,0.521
10,CCACGGCT,1.89
11,TTCCGGCC,1.67
12,ATTCGGCC,2.04
13,ACGCGATT,1.09
14,CAACGGCC,1.93
15,ACGCGTTG,0.312
16,ACGCGCGA,0.411
17,ACACGGGC,1.54
18,ATACGGAA,1.32
19,CATCGGCT,1.78
20,CTACGATT,1.83
21,TCCCGGCG,1.87
22,TAGCGGTC,1.12
23,AAACGGCG,1.68
24,CCCCGGCG,1.95

row,Sequence,relative CpG methylation activity
1,ATTCGTTC,0.876
2,AATCGGCC,1.88
3,GTCCGATG,1.16
4,TCACGACC,1.17
5,CTACGACC,1.82
6,TCACGGCC,1.74
7,AGTCGGCA,2.11
8,CTCCGGTC,1.8
9,ATCCGTCC,1.35
10,GTGCGGGT,1.3
11,TTACGGCG,2.25
12,CATCGTCC,0.944
13,CAACGGGG,1.39
14,TATCGCAG,0.473
15,TACCGCGG,0.374
16,TTACGGGC,2.03
17,CTACGGGT,1.94
18,TTACGATC,2.01
19,AGACGGCC,1.71
20,CTTCGGCA,1.97
21,AAGCGCCG,0.713
22,TCACGAGA,1.96
